Experimental findings from PubChem BioAssay (NCI) are described below.

The structures appear in SMILES notation. Compounds without any hit were thinned out: in the full panel of roughly 83,000, 20% have a hit.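 Plates (96-well) were seeded with cells, treated with compound at one concentration, and incubated for 48 hours before percent growth was determined.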 Values without a mark were called inactive. Activity calls are given as the source filed them. The calls were made as follows: active = growth percent below 10; inactive = the rest.

Among the test systems are HT29 colon; SNB-75 CNS; SNB-19 CNS; U251 CNS; PC-3 prostate; SK-MEL-5 melanoma; LOX IMVI melanoma; SK-MEL-28 melanoma; SK-MEL-2 melanoma; EKVX NSCLC; SN12C renal; UO-31 renal; TK-10 renal; ACHN renal; CAKI-1 renal; A498 renal; CCRF-CEM leukemia; MOLT-4 leukemia; UACC-62 melanoma.
What all share (experiment): NCI-60 one-dose screen, 48 h (100 = growth as untreated, 0 = no growth, -100 = all killed)
Holding throughout (settings): 10 µM unless noted

In the case of `C[Se]C(=O)CC1=C2C=C(F)C=CC2/C(=C\c2ccc(S(C)=O)cc2)C1C` (stereo unspecified), the growth was 13.8% with HT29 colon; -25.5% (active) in the assay with SNB-75 CNS; -22.7% (active) in the assay with SNB-19 CNS; -36.3% (active) in the assay on U251 CNS; 20.4% with PC-3 prostate; -87.7% (active) in the assay on SK-MEL-5 melanoma. The growth in the assay with LOX IMVI melanoma was -68.4% (active); in the assay on SK-MEL-28 melanoma, 4.39% (active); in the assay with SK-MEL-2 melanoma, 17.3%; in the assay on EKVX NSCLC, -7.14% (active); with SN12C renal it was -51.6% (active); with UO-31 renal, 18%. Further, the growth is -19.2% (active) with TK-10 renal; 11% in the assay on ACHN renal; -20.9% (active) in the assay on CAKI-1 renal; -64.8% (active) in the assay with A498 renal; 10.6% in the assay with CCRF-CEM leukemia; 6.51% (active) in the assay on MOLT-4 leukemia.

Consider `COC(=O)Cc1nc(C#N)c(N(C)C)o1`, for which the growth is 106% with HT29 colon; 78.5% in the assay with SNB-75 CNS; 96.1% with SNB-19 CNS; 98.8% in the assay with U251 CNS; 99.4% in the assay on PC-3 prostate; 102% in the assay with SK-MEL-5 melanoma. Further, the growth with UACC-62 melanoma is 87.6%; in the assay with LOX IMVI melanoma it was 97.7%; with SK-MEL-28 melanoma, 104%; in the assay with SK-MEL-2 melanoma, 89.4%; in the assay on EKVX NSCLC, 116%; with SN12C renal, 90.3%. Moreover, the growth in the assay on UO-31 renal was 82.4%; in the assay on TK-10 renal it was 93.3%; in the assay with ACHN renal it was 101%; in the assay on CAKI-1 renal, 97.2%; in the assay on A498 renal it was 125%; in the assay with CCRF-CEM leukemia, 92.9%. The growth with MOLT-4 leukemia is 97.6%.

For `Cc1ccc(-c2nc(C(Cl)Cl)nc3cc(C)nn23)cc1`, the growth with HT29 colon was 3.2% (active); with SNB-75 CNS, -11.5% (active); with SNB-19 CNS, 25.1%; in the assay with U251 CNS it was 4.27% (active); in the assay with PC-3 prostate it was 44.9%; with SK-MEL-5 melanoma, 44.8%. The growth was 59.5% with UACC-62 melanoma; 52% with LOX IMVI melanoma; 38.4% with SK-MEL-28 melanoma; 65.5% in the assay with SK-MEL-2 melanoma; 5.75% (active) in the assay on EKVX NSCLC; 51.3% in the assay with UO-31 renal. Moreover, the growth with TK-10 renal is 29%; with ACHN renal, -45% (active); with CAKI-1 renal, -14.2% (active); in the assay with A498 renal, -2.75% (active); with CCRF-CEM leukemia it was 32.5%; in the assay with MOLT-4 leukemia it was 16.7%.

As to `COc1ncc2cc1NS(=O)(=O)c1cccc(c1)C(=O)NCC1=CC=C(S1)c1ncnc3c1SC2=C3C`, the growth in the assay with SNB-75 CNS is -12.9% (active); in the assay with SNB-19 CNS, 11.5%; in the assay on U251 CNS, -10.2% (active); with SK-MEL-5 melanoma, -38.2% (active); with UACC-62 melanoma, -46.7% (active); with LOX IMVI melanoma, -32.1% (active). The growth is -62.2% (active) with SK-MEL-28 melanoma; -33.2% (active) in the assay with SK-MEL-2 melanoma; -15.6% (active) in the assay with EKVX NSCLC; 5.73% (active) with SN12C renal; -12.9% (active) in the assay with UO-31 renal; -6.51% (active) in the assay with TK-10 renal. The growth is -13.7% (active) in the assay with ACHN renal; -26.1% (active) with CAKI-1 renal; -67.2% (active) in the assay with A498 renal; -0.78% (active) with CCRF-CEM leukemia; -20.2% (active) in the assay on MOLT-4 leukemia.

For `COC(=O)C1=C(C(=O)Nc2cccnc2)C2OC1(C(Cc1ccccc1)Oc1ccccc1)C1OC21` (stereo unspecified), the growth was 59.1% with HT29 colon; 88.7% in the assay on SNB-75 CNS; 102% in the assay on SNB-19 CNS; 101% with U251 CNS; 69.6% with PC-3 prostate; 107% with SK-MEL-5 melanoma. Further, the growth was 69.7% with UACC-62 melanoma; 80.7% in the assay on LOX IMVI melanoma; -75.4% (active) in the assay with SK-MEL-28 melanoma; 93.5% with SK-MEL-2 melanoma; 101% in the assay on EKVX NSCLC; 48.5% in the assay with SN12C renal. The growth is -99.3% (active) in the assay on UO-31 renal; -8.69% (active) with TK-10 renal; -99.2% (active) in the assay with ACHN renal; 57.4% in the assay on CAKI-1 renal; 121% in the assay on A498 renal; -23% (active) with CCRF-CEM leukemia. For the same compound, the growth in the assay with MOLT-4 leukemia is -31.5% (active).

As for `O=C(CN1C(=O)NC2NC(=O)NC21)N/N=C/c1ccc(Cl)cc1Cl` (stereo unspecified), the growth was 110% in the assay on HT29 colon; 82.8% in the assay with SNB-75 CNS; 102% in the assay with SNB-19 CNS; 112% in the assay with U251 CNS; 103% in the assay on PC-3 prostate; 99.5% with SK-MEL-5 melanoma. Moreover, the growth is 103% in the assay on LOX IMVI melanoma; 109% in the assay on SK-MEL-28 melanoma; 113% in the assay on SK-MEL-2 melanoma; 101% in the assay on EKVX NSCLC; 104% with SN12C renal; 84.3% with UO-31 renal. Besides, the growth with TK-10 renal was 101%; with ACHN renal it was 105%; in the assay on CAKI-1 renal, 88.2%; in the assay with A498 renal, 112%; in the assay with CCRF-CEM leukemia, 107%; in the assay with MOLT-4 leukemia, 105%.

As for `C/C(=C(\c1ccc(OCCN2CCCCCC2)cc1)c1ccc(OC(=O)Cc2ccccc2)cc1)c1ccc(Cl)cc1`, the growth is -8.13% (active) in the assay with HT29 colon; 39.7% with SNB-75 CNS; 63.1% with SNB-19 CNS; 8.22% (active) in the assay with U251 CNS; 41.9% with PC-3 prostate; 40.1% with SK-MEL-5 melanoma. The growth in the assay on LOX IMVI melanoma was -94.5% (active); in the assay with SK-MEL-28 melanoma, -27.3% (active); in the assay with SK-MEL-2 melanoma, 52.9%; in the assay on EKVX NSCLC it was 56.4%; in the assay with SN12C renal, 28.9%; in the assay with UO-31 renal, 44.1%. For the same compound, the growth is 68.6% in the assay on TK-10 renal; 62.3% in the assay on ACHN renal; 48.7% with CAKI-1 renal; 79% in the assay on A498 renal; 6.31% (active) in the assay on CCRF-CEM leukemia; -6.79% (active) in the assay with MOLT-4 leukemia.

For the compound `CN1C(=O)N(C)C2C1NC(=S)N2/N=C/C=C/c1ccccc1[N+](=O)[O-]` (stereo unspecified), the growth was 2.85% (active) in the assay with HT29 colon; -5.19% (active) in the assay with SNB-75 CNS; 37% in the assay on SNB-19 CNS; 20.2% in the assay on U251 CNS; 17.3% in the assay on PC-3 prostate; 11.8% with SK-MEL-5 melanoma. Also, the growth with UACC-62 melanoma is 26.4%; in the assay on LOX IMVI melanoma, 31.6%; in the assay on SK-MEL-28 melanoma, 56.7%; in the assay with SK-MEL-2 melanoma it was 17%; in the assay on EKVX NSCLC it was 43.6%; with SN12C renal, 31.4%. The growth was 44.6% in the assay on UO-31 renal; 42.8% with TK-10 renal; 30.7% in the assay on ACHN renal; 23% in the assay on CAKI-1 renal; 10.8% with A498 renal; 7.73% (active) with CCRF-CEM leukemia. For the same compound, the growth with MOLT-4 leukemia was 27.8%.
